CF NFkB block: cystic fibrosis NF-kB activation inhibition | AID 588850 | inhibition, % at 5 µM | KKLEB NF-kB-GFP reporter, PAF-induced, GFP fluorescence overnight | actives 0.86% (n = 360,000);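 active = at least 50% inhibition at 5 µM, scaled per plate between neutral and stimulator controls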;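 also: PAF is a Pseudomonas aeruginosa culture filtrate used as stimulus; plate controls were PAF-stimulated DMSO wells for no effect and unstimulated DMSO wells for full effect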
EWS-Fli block: blocks EWS/Fli oncoprotein-driven transcription. A673 NR0B1-luciferase reporter, viability-normalised. inhibition, % at 12.6 µM. actives 0.67% (n = 350,000);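 active = mean inhibition of at least 50% after viability correction, with every replicate also passing that limit; inconclusive = mean reaches 50% but only one of two replicates passes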;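 also: firefly luciferase signal divided by Alamar Blue viability fluorescence both relative to DMSO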
TROY NFkB inh: TROY signaling inhibition; Q293 LMP1-TROYcd NF-kB luciferase reporter, 4 h; inhibition, % at 10 µM; actives 0.98% (n = 360,000);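 active = compounds whose plate-normalised and pattern-corrected inhibition of the luciferase reporter signal at the single screening dose is 50% or more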
KKLEB cytotox: counter-screen for CF NF-kB inhibitors: cytotoxicity; AID 602141; actives 0.36% (n = 360,000); KKLEB CF airway cells viability, ATPlite luminescence, overnight; hits give low values; cells stimulated with P. aeruginosa culture filtrate; activity change (cytotoxicity), % at 5 µM;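 active = corrected activity change at or below -50% at 5 µM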
LGR2 antag: blocks bursicon-induced cAMP signaling via Drosophila LGR2 | HEK293 LGR2, CRE-luciferase, bursicon-stimulated, 4 h | actives 0.35% (n = 380,000) | AID 720647 | inhibition, % at 9.99 µM;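 active = drop in luminescence signal, shown as inhibition above about 50% in the replicate tests, limit read from the data, passing the limit was not always enough; inconclusive = probably only some replicates passing the limit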;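 also: agonist challenge used bursicon conditioned medium at about half maximal strength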
TWEAK-Fn14 inh: TWEAK-Fn14 signaling inhibition; TWEAK-stimulated Fn14 reporter cells, luciferase luminescence, 8 h; inhibition, % at 10 µM; actives 2% (n = 360,000); in the data active = inhibition above about 50%
Starred values were filed as active, the others as inactive; ? = inconclusive; · = no result shown. Hits are enriched below; roughly 2.6% of the tested compounds scored in any of these assays.

SMILES	CF NFkB block	EWS-Fli block	TROY NFkB inh	KKLEB cytotox	LGR2 antag	TWEAK-Fn14 inh
COc1ccccc1C(=O)NNC(=S)NC(=O)c1sc2ccccc2c1Cl	48	·	-34	-56*	14	-16
Cc1ccc(NC(=O)CCN2C(=O)CSC2=O)c(C)c1	9	·	·	-7	·	74*
Cc1sc(NC(=O)Cc2ccc3c(c2)OCO3)nc1-c1ccc2c(c1)CCN2C(=O)c1ccccc1F	18	·	-8	4	16	51*
C[C@@H]1CCCCO[C@@H](CN(C)Cc2ccc(C(F)(F)F)cc2)[C@@H](C)CN([C@H](C)CO)C(=O)c2cc(NS(=O)(=O)c3ccc(F)cc3)ccc2O1	·	-14	·	·	15	·
CCc1c(C2(O)CCCCC2)[nH]c2cc(C(F)(F)F)ccc12	27	·	51*	5	·	30
CCOC(=O)C1CCN(C(=O)/C=C/c2ccccc2OC)CC1	0	·	-9	4	·	59*
COc1ccc(/C=N/Nc2snc(SC)c2C#N)cc1OC	3	·	-26	-1	·	-1
COc1ccc(N(CC(=O)Nc2ccc3c(c2)OCCO3)S(=O)(=O)c2c(C)noc2C)cc1	8	·	3	-2	·	65*
C[C@@H]1CN([C@@H](C)CO)C(=O)c2cc(NC(=O)Nc3ccc(C(F)(F)F)cc3)ccc2O[C@@H](C)CCCCO[C@H]1CN(C)Cc1ccc2c(c1)OCO2	·	-2	·	·	7	·
Cc1ccc2nc(Cl)c(/C=N/NC(=O)c3ccccc3O)cc2c1	0	-7	52*	1	-4	-10
O=C(Nc1cc(S(=O)(=O)N2CCCCC2)ccc1Cl)c1ccccc1NS(=O)(=O)c1ccc(F)cc1	66*	24	52*	-43	47	65*
CCN(CC)S(=O)(=O)c1cccc(-n2c(O)c(C=Nc3ccccc3C(=O)O)c3ccccc3c2=O)c1	91*	-4	42	34	14	53*
CCCOc1ccc(-c2nc(SCc3ccccc3)[nH]c(=O)c2C#N)cc1OC	22	17	51*	-10	6	-24
CN(C)C(=O)/C(C#N)=C\c1cc(Br)c(Sc2ccc(Cl)cc2)o1	31	·	31	-22	·	88*
Cc1ccc(OCCCNCCO)c(Br)c1	-1	·	20	11	·	53*
O=C(CSc1nnc(-c2c[nH]c3ccccc23)o1)N1c2ccccc2CCc2ccccc21	2	7	39	27	11	63*
C[C@@H]1CN([C@@H](C)CO)C(=O)c2cc(C#C[C@@H](C)O)cnc2O[C@@H]1CN(C)C(=O)CN1CCOCC1	·	-7	·	·	9	·
CCOc1ccccc1CNC(=O)Cn1nc(C)c2c(C)n(-c3ccc(C)cc3)nc2c1=O	-1	·	27	0	·	58*
CCCn1c(C)cc(C(=O)CN2C(=O)c3ccccc3C2=O)c1C	12	-31	-6	1	-19	36
C[C@@H]1CN([C@H](C)CO)C(=O)c2cc(NC(=O)Nc3ccc4c(c3)OCO4)ccc2O[C@@H](C)CCCCO[C@H]1CN(C)S(=O)(=O)c1cccs1	·	1	·	·	4	·
CCOC(=O)C(C)Oc1nc(Oc2ccccc2)nc(N(C)C)n1 (stereo not given)	2	·	·	-4	·	50*
Cc1ccc(-n2nnnc2C(Cl)(Cl)c2nnnn2-c2ccc(C)cc2)cc1	-18	17	60*	-2	19	-30
Cc1cnc(NC(=O)c2cc3c(s2)CCCC3)s1	-6	·	57*	-51*	·	86*
C[C@@H]1CN([C@H](C)CO)C(=O)c2cccc(NC(=O)c3nc4ccccc4s3)c2O[C@H]1CN(C)C(=O)Nc1ccc2c(c1)OCO2	·	-7	·	·	-17	·
CC(C)CN(C(=O)COc1ccc2ccc(=O)oc2c1)C1CCS(=O)(=O)C1 (stereo not given)	24	0	-12	-13	3	61*
SMILES	CF NFkB block	EWS-Fli block	TROY NFkB inh	KKLEB cytotox	LGR2 antag	TWEAK-Fn14 inh
Cc1ccc(-c2nc(C(=O)NCC3CCCO3)cc3c2[nH]c2ccccc23)cc1 (stereo not given)	30	20	15	-17	·	53*
C/C=C/c1ccc([C@H]2[C@@H](CO)N(Cc3ccccn3)[C@H]2CNC(C)=O)cc1	·	-4	·	·	0	·
Cc1noc(C)c1NC(=O)Nc1ccc2c(c1)CC(=O)N([C@H](C)CO)C[C@H](C)[C@H](CN(C)S(C)(=O)=O)O2	·	-5	·	·	2	·
COc1ccc(NC(=O)Nc2cccc3c2O[C@@H](CN(C)S(=O)(=O)c2ccccc2)[C@H](C)CN([C@H](C)CO)C3=O)cc1	·	2	·	·	21	·
Cc1ccc(CS(=O)(=O)c2ncc(Cl)c(C(=O)Nc3nnc(C(C)C)s3)n2)cc1	85*	70*	60*	-86*	-27	100*
Cc1oc(-c2ccc3c(c2)OCCO3)cc1C(=O)O	9	·	84*	-6	?	106*
CCOC(=O)N1CCN(C2=C(NS(=O)(=O)c3ccc(Br)cc3)C(=O)c3ccccc3C2=O)CC1	58*	-17	-11	12	-1	-15
C[C@H]1CN([C@@H](C)CO)C(=O)c2cc(NS(=O)(=O)c3ccc(Cl)cc3)ccc2O[C@@H]1CN(C)C	·	4	·	·	-3	·
O=C1/C(=C/c2ccccc2)CCC1C1CCCC1 (stereo not given)	-7	-100	-124	4	-83	-17
O=C(NC12CC3CC(CC(C3)C1)C2)c1ccc([N+](=O)[O-])o1	94*	17	-5	-78*	7	21
Cc1cc(NC(=O)CCS(=O)(=O)c2nc(-c3ccccc3)cc(C(F)(F)F)n2)no1	76*	·	56*	-33	·	54*
Cc1ccc(S(=O)(=O)N(C(=O)c2ccncc2)c2ccc(OC(=O)c3ccncc3)cc2)c(C)c1	72*	13	48	-50*	26	50*
COc1ccc(C(=O)N/C(=C/c2ccc(Cl)cc2)C(=O)Nc2ccc(C(=O)O)cc2)cc1	1	·	-24	-6	-8	100*
Cc1ccc(Nc2nc(CSc3nnnn3C)cs2)cc1	-21	·	33	-5	·	63*
CC(=O)/C(=C/N(C)C)C(=O)Nc1ccc(Cl)cc1Cl	-25	-8	14	8	-19	-3
COc1ccc(C(C(=O)NC2CCCCC2)N(Cc2cccs2)C(=O)Cc2c[nH]c3ccccc23)cc1 (stereo not given)	12	·	30	-11	·	65*
C[C@H]1CCCCO[C@H](CN(C)S(C)(=O)=O)[C@@H](C)CN([C@@H](C)CO)C(=O)c2cc(N(C)C)ccc2O1	·	-8	·	·	-24	·
C[C@H]1CCCCO[C@H](CN(C)C(=O)Nc2ccccc2)[C@@H](C)CN([C@@H](C)CO)C(=O)c2cc(NS(=O)(=O)c3ccc(Cl)cc3)ccc2O1	·	4	·	·	4	·
COc1ccc(N=C2NN=C(c3c(C)[nH]c4ccccc34)CS2)cc1	-2	13	2	-6	15	10
O=Nc1c(-c2c(O)[nH]c3cc(Br)ccc23)[nH]c2ccccc12	107*	-46	69*	-8	95*	91*
C=C(CN(C)C)C(=O)c1ccc(OC2OC(COC(C)=O)C(OC(C)=O)C(OC(C)=O)C2OC(C)=O)cc1 (stereo not given)	60*	40	16	-28	-11	15
CCc1nc(Nc2ccc(OC)c(OC)c2)c2nnn(Cc3ccccc3Cl)c2n1	11	·	50	2	·	52*
NC(=O)c1ccccc1N/C=C/C(=O)c1ccc(F)cc1	-4	·	20	-11	·	34
CN(CC(=O)Nc1ccc(Cl)c(C(F)(F)F)c1)C(=O)c1ccc(S(=O)(=O)N2CCOCC2)cc1	3	55*	19	-7	-8	24
